Reference: PubChem BioAssay
Calls of active or inactive are those of the source.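 Rule for the calls, unless noted: active = inhibition of the reporter signal at or above 50%; inactive = inhibition below 50%.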

Columns and labels:
[1] = inhibitors of TNFa-induced NFkB p65 translocation, primary screen, imaging, HUVEC, MLSMR starter and 10KST1 sets (AID 438;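 active = inhibition above 20% together with a positive visual image hit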;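 note: compound added about 3h40 before a 20 min TNFalpha stimulation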;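 for inhibition: signal is the nuclear over cytoplasmic p65 intensity ratio per well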); settings: HUVEC TNFa-induced p65 nuclear translocation; cell count: measured here: nuclei count (cytotoxicity indicator), at 2.08 µM; inhibition: at 2 µM, stronger effect = higher value, 0% TNFa-plus-vehicle, 100% no-TNFa wells
[2] = inhibitors of mutant huntingtin aggregation, primary screen, imaging, exon1htt(103Q)mCFP cells, high-content imaging (AID 483;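 active = visual image review flags a hit and inhibition of aggregation exceeds 20%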;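 note: compound exposure lasted 3 days before fixation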;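 for nuclei count: percent of the per-plate median nuclei count of sample wells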); settings: exon1htt(103Q)mCFP cell line, aggregate imaging, at 2 µM; inhibition of aggregation: stronger effect = higher value; nuclei count: measured here: cell count, toxicity
[3] = inhibitors of E-selectin induction by TNFa, primary screen, imaging, HUVEC, immunofluorescence, MLSMR starter and 10KST1 sets (AID 487;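 active = visually confirmed hit in the image check and inhibition above 20%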;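 for inhibition: signal is fraction of cell area covered by stained E-selectin grains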;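 for nuclei count: 100% = median nuclei count of all wells on the same plate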); settings: HUVEC TNFalpha-induced E-selectin immunofluorescence imaging, at 2 µM; inhibition: stronger effect = higher value; nuclei count: measured here: cell number, toxicity
[4] = DUSP6 inhibitors restoring Erk phosphorylation by chemical complementation, primary imaging in DUSP6-transfected HeLa (AID 609;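 active = compounds giving at least 50% inhibition in the cell-based MKP-3 phosphatase rescue imaging test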;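 for inhibition: phospho-Erk level distribution per well compared with pooled transfected vehicle control wells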); settings: HeLa MKP-3 transfected, phospho-Erk imaging KS statistic, at 10 µM, cells stimulated with TPA for 15 min
[5] = target: Dual specificity protein phosphatase 6 (Homo sapiens) (UniProt Q16828); test: as above; settings: HeLa MKP-3 transfected, phospho-Erk imaging KS statistic; at 10 µM; stronger effect = higher value; cells stimulated with TPA for 15 min
Chain of Dual specificity protein phosphatase 6 (Homo sapiens) (Q16828 whole entry, looked up): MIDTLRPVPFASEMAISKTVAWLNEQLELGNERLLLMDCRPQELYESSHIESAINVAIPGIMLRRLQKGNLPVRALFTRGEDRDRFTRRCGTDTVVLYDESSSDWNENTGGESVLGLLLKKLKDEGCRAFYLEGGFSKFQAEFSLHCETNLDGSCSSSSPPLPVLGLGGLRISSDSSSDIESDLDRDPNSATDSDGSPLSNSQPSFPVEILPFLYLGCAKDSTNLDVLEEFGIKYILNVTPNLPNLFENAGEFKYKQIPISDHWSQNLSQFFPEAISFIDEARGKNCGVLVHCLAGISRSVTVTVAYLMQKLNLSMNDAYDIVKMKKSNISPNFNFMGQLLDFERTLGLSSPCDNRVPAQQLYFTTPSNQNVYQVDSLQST

[6] = target: Voltage-gated potassium channel subunit beta-2 (Rattus norvegicus) (UniProt P62483); test: KvBeta enzyme negative modulators, primary screen, biochemical, NADPH fluorescence (AID 622;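 active = fluorescence slope higher than the sample average by over 3 SD, cut at about -0.22 in these data, passing the limit was not always enough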;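 note: slope of raw intensity against log time taken from 70 to 1610 s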); settings: recombinant KvBeta, 4-cyanobenzaldehyde reduction, at 10 µM, stronger effect = higher value
Chain of Voltage-gated potassium channel subunit beta-2 (Rattus norvegicus) (P62483 whole entry, looked up): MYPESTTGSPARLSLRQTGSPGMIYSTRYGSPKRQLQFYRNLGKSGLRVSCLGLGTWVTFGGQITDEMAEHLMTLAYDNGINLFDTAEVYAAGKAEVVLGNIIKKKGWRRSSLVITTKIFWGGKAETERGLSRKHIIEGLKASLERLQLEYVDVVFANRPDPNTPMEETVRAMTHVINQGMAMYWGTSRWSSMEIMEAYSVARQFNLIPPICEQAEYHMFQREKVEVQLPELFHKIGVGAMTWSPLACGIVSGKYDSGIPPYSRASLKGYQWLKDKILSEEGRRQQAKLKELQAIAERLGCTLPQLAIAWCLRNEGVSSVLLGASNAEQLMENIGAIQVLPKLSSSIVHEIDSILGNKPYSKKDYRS

[7] = target: Voltage-gated potassium channel subunit beta-2 (Rattus norvegicus) (UniProt P62483); test: KvBeta positive modulators, primary screen, biochemical, NADPH fluorescence (AID 623;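 active = NADPH fluorescence slope more negative than the mean of all samples by about 3 SD, 99.7% confidence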;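 note: fluorescence intensity change per second fitted from 20 to 320 s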); settings: Recombinant KvBeta, NADPH fluorescence decrease slope, 10 min; at 10 µM; stronger effect = lower value
[8] = target: Alpha-2C adrenergic receptor (Homo sapiens) (UniProt P18825); test: modulators of alpha2C/GIRK thallium flux, primary screen, cell-based, HEK293 alpha2C/GIRK1/2 (AID 624;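 active = fluorescence slope after compound addition differing from the mean of all screened samples at 99.7% confidence, in either direction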;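 note: slope of fluorescence ratio to pre-addition baseline per second over 15 to 24 s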); settings: thallium flux BTC fluorescence, at 10 µM, actives lie on both sides
Chain of Alpha-2C adrenergic receptor (Homo sapiens) (P18825 whole entry, looked up): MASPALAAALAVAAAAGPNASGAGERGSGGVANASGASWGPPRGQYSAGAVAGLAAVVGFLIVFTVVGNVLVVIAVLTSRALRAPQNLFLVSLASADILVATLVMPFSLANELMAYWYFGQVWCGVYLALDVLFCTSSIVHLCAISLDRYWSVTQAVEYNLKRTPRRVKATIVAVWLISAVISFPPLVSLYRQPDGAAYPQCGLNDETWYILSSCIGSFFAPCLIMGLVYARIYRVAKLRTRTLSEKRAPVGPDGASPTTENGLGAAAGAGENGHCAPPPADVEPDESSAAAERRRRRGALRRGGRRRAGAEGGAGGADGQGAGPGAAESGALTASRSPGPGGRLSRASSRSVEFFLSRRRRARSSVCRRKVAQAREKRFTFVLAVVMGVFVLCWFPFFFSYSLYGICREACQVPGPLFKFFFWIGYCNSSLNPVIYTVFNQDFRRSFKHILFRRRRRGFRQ

[9] = target: Muscarinic acetylcholine receptor M4 (Homo sapiens) (UniProt P08173); test: compounds altering M4/GIRK thallium flux, either direction, primary screen, M4 allosteric agonist project, cell-based, HEK293 M4/GIRK, BTC-AM (AID 625;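 active = fluorescence slope after compound addition differing from the mean of all tested samples at 99.7% confidence, mostly higher but some lower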;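 note: thallium influx through GIRK channels coupled to M4 in HEK293 cells with BTC-AM dye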); settings: at 10 µM, actives lie on both sides
Chain of Muscarinic acetylcholine receptor M4 (Homo sapiens) (P08173 whole entry, looked up): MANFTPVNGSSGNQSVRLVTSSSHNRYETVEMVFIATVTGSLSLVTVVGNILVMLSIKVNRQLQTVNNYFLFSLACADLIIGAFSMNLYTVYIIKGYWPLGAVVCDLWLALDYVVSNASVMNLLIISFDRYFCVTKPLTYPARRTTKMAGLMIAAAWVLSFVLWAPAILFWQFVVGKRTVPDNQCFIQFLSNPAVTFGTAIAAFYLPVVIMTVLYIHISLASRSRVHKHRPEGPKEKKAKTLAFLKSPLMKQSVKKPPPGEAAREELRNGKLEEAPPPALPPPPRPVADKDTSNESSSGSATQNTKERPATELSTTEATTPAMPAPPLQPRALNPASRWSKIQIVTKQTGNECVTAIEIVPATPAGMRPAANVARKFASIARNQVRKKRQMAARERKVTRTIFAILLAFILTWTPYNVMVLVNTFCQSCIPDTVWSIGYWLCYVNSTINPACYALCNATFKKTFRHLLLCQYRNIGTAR

[10] = inhibitors of larval lipid processing in zebrafish, primary screen, whole organism, PED6 fluorescence, gall bladder and intestine (AID 686;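 active = a full or partial loss of lipid-probe fluorescence in the fish gall bladder, intestine or both, judged by eye; inactive = no fluorescence loss, or compound toxic to the fish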;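 note: larvae 5 to 7 days old with five fish per well; signal comes from phospholipase A2 cleavage of quenched PED6 carried via bile; overnight exposure to compound and PED6 before scoring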); settings: Zebrafish larvae PED6 lipid processing, fluorescence scoring; screened at 20 µM (by protocol)
[11] = inhibitors of Chlamydomonas gravitaxis, primary screen, whole organism, Chlamydomonas reinhardtii, WT vs cilia-less mutant, absorbance, 96-well (AID 463189;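 active = inhibition at or above 50% relative to wild type and mutant plate controls; inactive = inhibition below 50%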;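 note: 0% = wild type cc124 cells in DMSO and 100% = ciliumless bld1 mutant cells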); settings: OD600 absorbance, 2 days, at 10 µM, stronger effect = higher value
[12] = inhibitors of Sendai virus-induced IRF3 signaling, primary screen, TLR/RLR signaling modifier project, cell-based, Sendai virus stimulus, luciferase, 10K MLSCN set (AID 602276;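 active = inhibition at or above 50% at 10 µM; inactive = inhibition below 50%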;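 note: firefly luciferase from ISG56 promoter only with Renilla not read in this screen; 0% = Sendai virus plus DMSO and 100% = medium plus DMSO without virus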); settings: HEK293 RL24 IRF3 luciferase reporter, at 10 µM, stronger effect = higher value
[13] = inhibitors of poly I:C-induced TLR3 signaling, primary screen, cell-based, poly I:C stimulus, luciferase, 10K MLSCN set (AID 602277); settings: HEK293-TLR3 RL24 IRF3 luciferase reporter, at 10 µM, stronger effect = higher value
[14] = measured here: cell density z-score
[15] = measured here: nuclear c-Myc green intensity z-score
[16] = measured here: nuclear pErk red intensity z-score, stronger effect = higher value

Compound | cell count [1] | inhibition [1] | inhibition of aggregation [2] | nuclei count [2] [%] | inhibition [3] | nuclei count [3] [%] | z-score [4, 14] | z-score [4, 15] | z-score [4, 16] | inhibition [5] | fluorescence slope [6] | NADPH fluorescence slope [7] | slope [8] | fluorescence slope [9] | outcome [10] | inhibition [11] | inhibition [12] | inhibition [13]
CCCN(CCC)C(=O)CC(c1ccc(F)cc1)c1ccco1 (configuration not stated) | 558 | -1.8% (inactive) | 24.6% (inactive) | 92.6 | -37.9% (inactive) | 108 | 0.533 | -0.963 | -0.846 | 11.9% (inactive) | -0.467 (inactive) | -2.2e-05 (inactive) | 0.0041 (inactive) | 0.00507 (inactive) | inactive | 27.9% (inactive) | 19.1% (inactive) | 23% (inactive)
CCOC(=O)c1[nH]c2cc(OC)c(OC)cc2c1NC(=O)C(C)N1CCN(Cc2ccccc2)CC1 (configuration not stated) | 541 | -4.7% (inactive) | 10.2% (inactive) | 106 | -11.1% (inactive) | 140 | 0.355 | -0.877 | -1.74 | 13.9% (inactive) | -0.0434 (active) | 2.3e-06 (inactive) | 0.00443 (inactive) | 0.00565 (inactive) | inactive | 19.7% (inactive) | -0.312% (inactive) | 3.3% (inactive)
CCS(=O)(=O)CCn1c([N+](=O)[O-])cnc1C | 637 | 5.5% (inactive) | 9.6% (inactive) | 97.3 | -68.3% (inactive) | 110 | 0.704 | 2.39 | 0.14 | 27.9% (inactive) | -0.507 (inactive) | -8.1e-05 (inactive) | 0.00495 (inactive) | 0.00503 (inactive) | inactive | 19% (inactive) | -12.7% (inactive) | -11.5% (inactive)
CCOC(=O)CSC1=C(C#N)C(c2ccc(C)cc2)C(C(=O)OC)C(=O)N1 (configuration not stated) | 643 | 4.3% (inactive) | -1.7% (inactive) | 81.9 | -39.2% (inactive) | 133 | 0.598 | 0.472 | -0.921 | 2.92% (inactive) | -0.474 (inactive) | -8.1e-06 (inactive) | 0.00434 (inactive) | 0.00679 (inactive) | inactive | 6.69% (inactive) | -15.1% (inactive) | -12.7% (inactive)
COC(=O)c1cc(Br)c(=O)n(-c2nccs2)c1 | 750 | -4.2% (inactive) | -14.3% (inactive) | 102 | -134% (inactive) | 142 | -1.41 | 0.813 | -2.4 | 38.2% (inactive) | -0.421 (inactive) | -5.6e-05 (inactive) | 0.00443 (inactive) | 0.00469 (inactive) | inactive | 6.75% (inactive) | -0.165% (inactive) | 1.38% (inactive)
COC(=O)/C=c1/s/c(=C(/C#N)C(=O)N2CCOCC2)n(-c2ccccc2)c1=O | 611 | 1.5% (inactive) | -12.2% (inactive) | 98.4 | 7.3% (inactive) | 119 | 0.31 | -0.164 | -0.787 | 1.63% (inactive) | -0.479 (inactive) | -5e-05 (inactive) | 0.0052 (inactive) | 0.00508 (inactive) | inactive | 21% (inactive) | 15.2% (inactive) | 17.7% (inactive)
O=C(CCN1C(=O)c2ccccc2C1=O)OCN1C(=O)c2ccccc2C1=O | 490 | 2.7% (inactive) | 10% (inactive) | 95.1 | -112% (inactive) | 151 | 0.766 | -1.53 | -0.92 | 29.7% (inactive) | -0.336 (inactive) | 4.5e-07 (inactive) | 0.00721 (inactive) | 0.00607 (inactive) | inactive | 1.44% (inactive) | -10.1% (inactive) | -11.6% (inactive)
CCOC(=O)c1ccc(N2C(=O)CC(Sc3nnc(C)s3)C2=O)cc1 (configuration not stated) | 627 | -1.6% (inactive) | -10.1% (inactive) | 98 | -62.1% (inactive) | 104 | 0.196 | -1.44 | -0.8 | -5.81% (inactive) | -0.471 (inactive) | -1.4e-05 (inactive) | 0.0059 (inactive) | 0.00572 (inactive) | inactive | 30.9% (inactive) | 1.68% (inactive) | 7% (inactive)
C=CCn1c(SCC(=O)c2ccccc2)nnc1-c1ccc2c(c1)OCO2 | 728 | -2.4% (inactive) | -1% (inactive) | 92.4 | -60.6% (inactive) | 117 | 0.143 | 0.0826 | 1.39 | -13.3% (inactive) | -0.528 (inactive) | -3.6e-05 (inactive) | 0.00455 (inactive) | 0.00674 (inactive) | inactive | -7.63% (inactive) | -8.67% (inactive) | -3.99% (inactive)
